From PubChem BioAssay AID488890 (Southern Research Specialized Biocontainment Screening …, 2010) come the findings set out here.

Hit rate of the full screen: of about 320,000 compounds, about 1,300 (0.41%) were called active. About 3% were inconclusive and are not listed. No rule for the calls is given here. A selection follows. Entries with a potency or affinity are not part of this list.

The test in a line: growth inhibition of non-replicating M. tuberculosis (AID 488890).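 Also: plate controls were DMSO cells for no effect and high antibiotic wells for full effect.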 To be noted: Mycobacterium tuberculosis non-replicating, at 25 µM, stronger effect = higher value.
Regarding `CCCn1c(N)c(C(=O)CSc2nc3ccccc3c(=O)n2Cc2ccccc2)c(=O)[nH]c1=O`, the inhibition (usually the change of the read-out against control, counted positive when it falls) worked out at 21%.
With `COc1ccc(/C=N/NC(=O)c2ccn[nH]2)cc1Cn1cc([N+](=O)[O-])cn1` the figure was -4.11%; with `O=C(Nc1ccc(Cl)cn1)c1cc2c(s1)-c1ccccc1OC2`, 27.1%.
With `O=C(NCc1ccccc1)c1ccc(Br)o1` the figure was 77.6%; with `O=C(CNC(=O)c1ccco1)NC1CCCCCC1`, 5.43%; with `O=C(O)c1ccc(CNC(=O)c2ccc(Br)o2)cc1`, 21.4%.
Next, `O=C(NCCNC1CCCCC1)c1ccco1`: -9.39%; `O=C(NCc1ccncc1)c1ccc(Br)o1`: 12.8%; `O=C(CNC(=O)c1ccc(Br)o1)NCc1ccc(F)cc1`: 23.3%.
For the molecule `C=CCn1c(O)c(C(CC)=Nc2cc(OC)ccc2OC)c(=O)[nH]c1=O`, the inhibition was 7.07%.
`CCNC(=S)NNC(=O)c1ccccc1OC(F)F`: the inhibition was -5.06%.
Next, `COc1ccc(CC(C(=O)Nc2ccc(OC)cc2)c2nn[nH]n2)cc1` (configuration not stated): 8.92%; `Cc1cc(=O)oc2cc(NC(=S)NCc3cccnc3)ccc12`: -4.07%; `CCCC(=O)c1cc2c(cc1NC(=O)c1ccccc1F)OCCO2`: 4.71%.
With `CC(=O)N1CCc2c(sc3c2c(=O)n(-c2ccccc2)c(=O)n3Cc2ccccc2Cl)C1` the figure was -8.11%.
In the case of `O=C(NCCCn1ccnc1)Nc1ccc2c(c1)OCO2`, the inhibition is -2.69%.
Take `Cc1cc(C)c(-c2csc(NC(=O)C3=COCCO3)n2)c(C)c1`: the inhibition was 34.2%.
Next, `Cc1cc(C)c(NC(=O)C2=COCCO2)c(C)c1`: -16.1%; `Cc1nc(-c2ccc(-n3nncc3-c3ccco3)cc2)cs1`: 58.1%.
As for `Cc1ccc(C(=O)O/N=C(\N)Cc2cccs2)c(Cl)c1`, the inhibition was found to be 60.4%.
For the molecule `C#CCOCCOCCOCCNc1nc(N2CCN(C(=O)[C@H](CCC(=O)O)n3cc(C(N)CC(C)C)nn3)CC2)nc(N2CCN(C(=O)[C@H](CCC(=O)O)n3cc(C(N)[C@H](C)CC)nn3)CC2)n1` (some centres not stated), the inhibition was -2.67%.
With `CCc1nc(CN2CCN(c3cc(C(F)(F)F)ccn3)CC2)c(C)[nH]1` the figure was 20.5%; with `CCCCN(CC)CCCNC(=O)c1cc2c(-c3ccc(OC)c(OC)c3)nn(C)c2s1`, 34.8%.
With `CCN(CC)CCNC(=O)c1cc2c(-c3ccc(Cl)cc3)nn(C)c2s1` the figure was 67.4%.
As to `Cc1nc(C(=O)N(C)C)nn1-c1ccc(Cl)cc1Cl`, the inhibition is -3%.
Turning to `COc1ccc(NC(=O)C2=Cc3ccccc3OC2)cc1`, the inhibition is 76.7%.
With `COc1ccc(C(CNC(=O)CSc2ccc(Br)cc2C)N2CCOCC2)cc1` (configuration not stated) the figure was 7.11%.
Regarding `CCN1C(=O)/C(=C\N(C(C)=O)c2ccccc2)OC1=S`, the inhibition turned out to be 6.17%.
Next, `CCc1nc(N(CC)CC)c2oc3ccccc3c2n1`: 25.6%.
Regarding `Cc1ccc(Oc2nc(-c3cccnc3)nc3ccccc23)c([N+](=O)[O-])n1`, the inhibition is -3.06%.
`c1ccc(Oc2nc(-c3cccnc3)nc3ccccc23)cc1`: the inhibition came out at 18.6%.
With `Fc1ccc(F)c(NC2=NCCCCC2)c1` the figure was -19%.
Consider `O=C(NNC1=C(C(=O)C(F)(F)F)CCC1)c1cccnc1`, for which the inhibition was -16.6%.
In the case of `O=C(NNC1=C(C(=O)C(F)(F)F)CCC1)c1ccncc1`, the inhibition was found to be 56.2%.
Next, `COc1ccccc1C(=O)NNC1=C(C(=O)C(F)(F)F)CCC1`: 77.4%; `O=C(NNC1=C(C(=O)C(F)(F)F)CCC1)c1cccc(O)c1`: 58.3%; `Cc1ccc(CNC(=O)CN(c2ccc(C(C)C)cc2)S(=O)(=O)c2c(C)noc2C)cc1`: 7.31%.
With `Cc1ccsc1/C=N/NC(=O)Cn1nc(C)c([N+](=O)[O-])c1C` the figure was -14.9%; with `COc1ccccc1N1C[C@@H]2C[C@@H](c3ccco3)N3CCC[C@@]23C1=O`, 14.9%; with `COC(=O)C1=C(N)Oc2cc(C)n(CC3CCCO3)c(=O)c2C1c1ccccc1` (configuration not stated), 2.48%.
Next, `Cc1ccnc(NC(=O)C2CCN(S(=O)(=O)c3cccc4nonc34)CC2)c1`: 9.48%.
For the molecule `Cc1ccccc1NC(=O)c1cccc(S(=O)(=O)Nc2cccc(C(=O)O)c2)c1`, the inhibition is 19.2%.
With `CC1(C)Oc2ccc(C(=O)NN)cc2NC1=O`, the inhibition came out at 9.35%.
As to `CC1=C/C(=C\c2ccc3c(c2)OCO3)C(=O)S1`, the inhibition worked out at 31.9%.
Next, `COc1ccc(/C=C2\N=C(SC)SC2=O)cc1OC`: 76.1%; `CC1(C)CC(=O)C(C=Nc2ccc(N)cc2)=C(O)C1`: 23.2%.
Next, `CCOc1ccc(N=CC2=C(O)CC(C)(C)CC2=O)cc1`: 31.2%; `CCOc1cc(C2NCc3ccccc3-n3cccc32)ccc1OC` (configuration not stated): 1.16%.
As for `O=C1CN(C(=O)COC(=O)CCC(=O)c2ccc(Cl)cc2)c2ccccc2N1`, the inhibition turned out to be 16.1%.
As to `COc1ccc(CNCc2ccc3ccccc3c2)c(OC)c1`, the inhibition came out at 23.2%.
With `COc1cccc(CNCc2ccc(OC)cc2OC)c1`, the inhibition was 16.2%.
As to `COc1ccc(C)cc1NC(=O)c1sc2ncn(CC(=O)N3CCCCC3)c(=O)c2c1C`, the inhibition was -1.26%.
For the molecule `Cc1nc2ccc(NC(=O)c3ccc(C)c(S(=O)(=O)N4CCOCC4)c3)cc2s1`, the inhibition came out at 29.1%.
As to `OC1(c2ccccc2)CCN(Cc2ccccc2)CC1`, the inhibition is -5.95%.
With `OC(c1ccccc1)C1CN(Cc2ccccc2)CCC1(O)c1ccccc1` (configuration not stated) the figure was 16.7%; with `CC1C(C)C(O)(c2ccccc2)CCN1C` (configuration not stated), -18.2%; with `CCN1CCC(O)(c2ccccc2)C(C(=O)c2ccccc2)C1` (configuration not stated), 3.22%.
Next, `O=C(NCc1ccco1)[C@@H]1CSC2c3ccccc3C(=O)N21` (some centres not stated): -2.9%; `CCCN(CC(=O)Nc1ccccc1OC)C(=O)c1ccc(=O)[nH]c1`: -2.3%; `NC(=O)C1CCN(C(=S)c2ccc(-c3ccc(Br)cc3)o2)CC1`: 76.2%.
For the molecule `S=C(c1ccc(-c2ccc(Br)cc2)o1)N1CCOCC1`, the inhibition came to 74%.
With `CN1CCN(c2ccc(NC(=O)c3ccc(Br)o3)cc2)CC1`, the inhibition was -1.79%.
With `CN1CCN(c2ccccc2NC(=O)c2ccc(-c3ccc(Br)cc3)o2)CC1` the figure was 7.26%; with `CS(=O)(=O)N1CCN(c2ccc(NC(=O)c3ccc(-c4ccc(Cl)cc4)o3)cc2)CC1`, -19.8%.
Turning to `CN1CCN(c2ccc(NC(=O)c3ccc(-c4ccccc4F)o3)cc2)CC1`, the inhibition was found to be 79.5%.
Next, `COC(=O)c1ccccc1NC(=O)CSc1ccc(C)cc1`: 66.9%.
Consider `Cc1onc(-c2c(Cl)cccc2Cl)c1C(=O)NC(=S)Nc1sc2c(c1C(N)=O)CCC(C)C2` (configuration not stated), for which the inhibition was 1.7%.
With `Cc1ccccc1C(=O)NC(=S)NC1CCSC1=O` (configuration not stated) the figure was 6.25%; with `COc1ccc(NS(=O)(=O)c2ccc(NC(=S)NC(=O)c3ccc(Br)cc3)cc2)nn1`, 52.8%; with `CSCCC(NC(N)=O)C(=O)Nc1ccc(C)cc1` (configuration not stated), -6.3%.
For the molecule `COc1ccc2cc3c(nc2c1)OCC3`, the inhibition worked out at 52%.
With `Cc1ccc2cc3c(nc2c1)N(c1ccccc1)CC3` the figure was -3.46%; with `CCOC(=O)NC(=O)/C(N=Nc1cccc(C(F)(F)F)c1)=C(\C)O`, 22.5%; with `COc1ccc(NC(=O)COC(=O)CN2C(=O)C3CC=CCC3C2=O)c([N+](=O)[O-])c1` (configuration not stated), 3.95%.
With `O=C(O)c1ccc(-[n+]2c(-c3ccccc3)cc(-c3ccccc3)cc2-c2ccccc2)cc1` the figure was -4.01%; with `CS(=O)(=O)N(CC(=O)N1CCOCC1)c1cc(C(F)(F)F)ccc1Cl`, -10.6%; with `COc1ccc(C(=O)OCC(=O)c2ccc(Br)s2)c(OC)c1`, 66.5%.
Next, `COc1ccc(C(=O)OCC(=O)c2ccc(Cl)s2)c(OC)c1OC`: 52.4%.
For `O=C(NCCSc1ccccc1)c1ccc(CN2CCOCC2)cc1`, the inhibition was 11.6%.
On to `Cn1c(N2CCN(C(c3ccccc3)c3ccccc3)CC2)nc2c1c(=O)[nH]c(=O)n2C`, for which the inhibition is -1.75%.
`Nc1ccc2c(c1)C(=O)c1ccccc1-2`: the inhibition is 79.4%.
With `Nc1ccc2c(c1)C(=O)c1ccccc1C2=O`, the inhibition is -1.17%.
Next, `O=C(CSc1nnc(C2COc3ccccc3O2)o1)Nc1ccc(F)cc1Cl` (configuration not stated): 27.9%; `Cc1cc(NC(=O)CSc2nnc(C3COc4ccccc4O3)o2)no1` (configuration not stated): 1.04%; `CCOc1ccc(OCc2ccc(C(=O)N/N=C(\C)c3ccccn3)cc2)cc1`: 94.8%.
As for `CCC/C(=N/NC(=O)c1cccc(Cl)c1)c1ccccc1`, the inhibition was 76.9%.
Next, `CSC(=NNC(=O)c1ccccc1O)SC`: 14.8%; `CC(/C=C/c1ccccc1)=N\NC(=O)CCc1ccccc1`: -7.22%; `CCOc1ccc(/C(C)=N\NC(=O)Cc2ccccc2)cc1`: 3%.
Consider `C/C(=N\NC(=O)c1ccccc1O)C1CC1`, for which the inhibition is -6.46%.
Consider `C/C(CCc1ccccc1)=N\NC(=O)CCc1ccccc1`, for which the inhibition was 2.92%.
In the case of `C/C(=N\NC(N)=O)c1cccc(Cl)c1`, the inhibition was -5.88%.
In the case of `O=C(NCc1nnc(SCC(=O)N2CCC(Cc3ccccc3)CC2)o1)c1ccccc1F`, the inhibition came out at 47.1%.
Take `CCCCn1c(N)c(N(C)C(=O)c2cc3c(s2)CCCCC3)c(=O)[nH]c1=O`: the inhibition stood at 19.5%.
Next, `Cc1ccc(N(CC(=O)NCc2ccco2)C(=O)CCC(=O)Nc2nccs2)cc1C`: -4.11%.
With `CCc1ccc(NC(=O)CSc2nc(O)cc(=O)n2C2CCCC2)cc1` the figure was 37.7%; with `COc1ccc(Cl)cc1NC(=O)CN(C)C(=O)c1cc(=O)c2ccccc2o1`, -2.49%; with `CCOC(=O)c1sc(NC(=O)CSc2ccccn2)c(C#N)c1C`, 5.94%.
For `CC(=O)N(Cc1ccccc1)Cc1cn(CCC#N)nc1-c1cccc([N+](=O)[O-])c1`, the inhibition is -6.03%.
With `C/C(CC(=O)N1CCCC1)=N\NC(=O)c1cc2ccccc2cc1O` the figure was 7.43%; with `C/C(=N\NC(=O)c1cc2ccccc2cc1O)c1ccc2c(c1)OCO2`, 14.4%.
Next, `CC(=O)N1CCC(=NNC(=O)c2cc3ccccc3cc2O)CC1`: 4.69%; `CC(/C=C/c1ccco1)=N/NC(=O)c1ccccc1Cl`: 48.9%.
With `CC(/C=C/c1ccco1)=N\NC(=O)c1cccnc1` the figure was 12.9%; with `C/C(=N\NC(=O)c1c[nH]c2ccccc12)c1ccc(C)o1`, 33.3%; with `CCCCC(NC(=O)c1ccc(Cl)cc1)C(=O)O` (configuration not stated), -0.66%.
Regarding `O=C(C[n+]1cccc(CNC(=O)c2ccc(OC(F)F)cc2)c1)Nc1ccccc1Cl`, the inhibition stood at 7.02%.
In the case of `O=C(c1ccc([N+](=O)[O-])cc1)N1CCN(Cc2ccccc2[N+](=O)[O-])CC1`, the inhibition was 12.7%.
Take `COc1ccc(C2C(C(=O)NCCN3CCOCC3)c3ccccc3C(=O)N2C2CCCCC2)cc1` (configuration not stated): the inhibition was 28.1%.
With `O=C(/C=C/NCc1cccnc1)c1ccc(Br)cc1` the figure was 77.9%; with `COc1cc(NC(=O)CSc2nc(=O)n(CCN3CCOCC3)c3c2CCC3)cc(OC)c1`, 1.82%; with `O=C(C1CCCN1S(=O)(=O)c1cccc2nsnc12)N1CCN(c2ccc(F)cc2)CC1` (configuration not stated), -10%.
